Measurements published in PubChem BioAssay AID434970 (Sanford-Burnham Center for Chemical Genomics, 2010).
In all, about 11,000 compounds went through this assay and about 310 (2.8%) were called active. Rule as the data show it: active = activity change below about -85%; inactive = the rest. The sample as a whole holds a higher share of actives than the screen did.

tested on: intestinal alkaline phosphatase [Mus musculus]; assay: activators of mouse IAP, confirmation, biochemical, luminescence, single concentration (AID 434970); conditions: purified mouse IAP, CDP-Star luminescence, 30 min, at 10 µM; activation factor: measured here: IAP activation factor, stronger effect = higher value; activity change, negative = activation: stronger effect = lower value

SMILES	activation factor	activity change, negative = activation
CC[C@]12c3[nH]c4ccc(OC)cc4c3CCN1C(=O)C(CC(=O)NCCC1=CCCCC1)C[C@@H]2C(=O)N1CCN(C(=O)C2CC2)CC1 (some centres not stated)	1.01	-1.4% (inactive)
Cc1cccc(NC(=S)NCCN(C2CCCCC2)C2CCCC2)c1	1.23	-23.1% (inactive)
CCN(Cc1cc2ccccc2[nH]c1=O)S(=O)(=O)c1ccccc1	1.02	-1.85% (inactive)
Cn1ncc(C#N)c1/N=C/N1CCOCC1	1.05	-4.75% (inactive)
C#CCOCCOCCOCCNc1nc(N2CCN(C(=O)CCCCCCCCCCNC(=O)[C@H]([C@@H](C)CC)n3cc(CCCCCN)nn3)CC2)nc(N2CCN(C(=O)CCCCCCCCCCNC(=O)[C@H](CCCCN)n3cc(CCCC(=O)O)nn3)CC2)n1	3.22	-222% (active)
C#CCOCCOCCOCCNc1nc(N2CCN(C(=O)CCCCCCCCCCNC(=O)[C@H](CCCN=C(N)N)n3cc(C[C@@H](C)CC)nn3)CC2)nc(N2CCN(C(=O)CCCCCCCCCCNC(=O)[C@@H]([C@H](C)CC)n3cc(CCCCCN)nn3)CC2)n1	6.19	-519% (active)
COc1ccccc1CNC(=O)CCCOc1cc(=O)n(C)c2ccccc12	0.997	0.3% (inactive)
CC(=O)OC(C(=O)NC1CCCCC1)c1cccc(C)c1 (configuration not stated)	1.04	-4.4% (inactive)
CCOC(=O)c1c(N)sc(C(N)=O)c1C	1.01	-0.6% (inactive)
COc1ccccc1CC(=O)N(CCC#N)CCC#N	0.913	8.65% (inactive)
O=C(CSc1ncccn1)NCc1ccccc1	1.02	-2% (inactive)
Cc1cc2oc(=O)cc(-c3ccccc3)c2c(C)c1-c1ccc(N(C)C)cc1	0.885	11.4% (inactive)
CCOc1ccc(-n2cc(C(=O)Nc3ccc(Cl)cn3)c3cc(OC)c(OC)cc3c2=O)cc1	0.946	5.4% (inactive)
N#C/C(=C1/CCCCCN1)c1nc2ccccc2[nH]1	1.08	-7.65% (inactive)
COc1ccc(NC(=O)Nc2ccc3c(c2)C(=O)N([C@H](C)CO)C[C@H](C)[C@@H](CN(C)S(=O)(=O)c2ccc(OC)cc2)O3)cc1	1.77	-77.3% (inactive)
O=C(Nc1ccc(S(=O)(=O)N2CCCCCC2)cc1)C1CCCO1 (configuration not stated)	0.946	5.4% (inactive)
Cc1cc(C)n2cc(CSc3nnnn3-c3ccccc3)nc2n1	0.946	5.45% (inactive)
COC(=O)[C@@]1(C)[C@H]2C(=O)N(Cc3ccccc3)C(=O)[C@H]2[C@H]2CN=C(SC)N21	1.09	-9.05% (inactive)

SMILES	activation factor	activity change, negative = activation
Cc1ccc(C)c(S(=O)(=O)N2CCN(CC(=O)NC(=O)NCc3ccccc3)CC2)c1	0.972	2.8% (inactive)
O=C(Nc1ccccc1)Nc1ccc(Br)c(Cl)c1	1.82	-82.4% (inactive)
COc1ccc(C2C(C(=O)N3CCN(c4ccccc4F)CC3)c3ccccc3C(=O)N2C)cc1 (configuration not stated)	1.09	-9.15% (inactive)
COC(=O)c1ccc(NC(=O)Nc2ccc(C)cc2)cc1	2.15	-115% (active)
CC[C@]12c3[nH]c4ccc(Cl)cc4c3CCN1C(=O)[C@@H](CC(=O)NC(C)(C)C)C[C@@H]2C(=O)N1CCN(C(=O)c2ccco2)CC1	1.14	-13.7% (inactive)
CCOc1ccc2[nH]c3c(NCCC(C)C)ncnc3c2c1	1.85	-84.7% (inactive)
CCOc1ccc(NC(=O)Nc2ccc3c(c2)N(C)C(=O)CS3)cc1	1.29	-29.2% (inactive)
COC(=O)[C@@]1(C)[C@H]2C(=O)N(C)C(=O)[C@H]2[C@H]2CN=C(SCc3ccc(Cl)cc3)N21	1.1	-9.6% (inactive)
CCN(c1ccccc1)S(=O)(=O)c1ccc(NCC2COc3ccccc3O2)nc1 (configuration not stated)	1.29	-28.6% (inactive)
O=C(Nc1cccc(Cl)c1)Nc1nnc(-c2ccccc2)o1	1.02	-2.05% (inactive)
CC(NC(=O)C1CCC1)c1ccccc1 (configuration not stated)	1.12	-11.9% (inactive)
CCn1c(NCc2ccccn2)nc2ccccc21	0.877	12.3% (inactive)
CN(c1cccc(NC(=O)Nc2cccc(Cl)c2)c1)S(C)(=O)=O	2.47	-147% (active)
Cc1ccc(S(=O)(=O)N(CC(=O)Nc2cccc(N(C)S(C)(=O)=O)c2)c2ccc(Cl)c(Cl)c2)cc1	1.73	-73.1% (inactive)
CC(C)c1ccc(NC(=O)NC2CCN(CC(=O)Nc3cccc4ccccc34)CC2)cc1	3.72	-272% (active)
CCN(CC)C(=O)[C@H]1CC(CC(=O)NCCC2=CCCCC2)C(=O)N2CCc3c([nH]c4ccc(OC)cc34)[C@]12C (some centres not stated)	1.07	-7.45% (inactive)
COc1cc(/C=N/NC(N)=O)cc(Br)c1OCc1ccccc1C	0.961	3.9% (inactive)
COc1ccc(C2CC(c3cccc(Cl)c3)=NN2c2ccc(S(N)(=O)=O)cc2)cc1 (configuration not stated)	1.79	-78.7% (inactive)
